Measurements: the supplement of paper PMC4709259
Counter-ions that a name gives are not always drawn. ± gives the standard deviation.

Tests used:
[1] = test system: Jurkat; experiment: mean cell size (FSC-A) relative to DMSO control (fraction of control); higher = larger cells; conditions: 48 h
Method in brief: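 Jurkat cells seeded at 600 cells/µl were incubated 1 h, then exposed for 48h to the Enzo Screen-Well FDA Approved Drug Library v2.0 at 25µM in 0.9% (v/v) final DMSO. Drugs that cut counts below 20% of controls were diluted 10-fold and retested, down to 25nM. Cell count and mean cell size (forward scatter area) were read on an Accuri C6 flow cytometer, relative to solvent-only controls. Plates held 6-12 controls; values are means of 3 biological replicates.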

[2] = test system: Jurkat; experiment: cell count relative to DMSO control (fraction of control); higher = more cells (less growth inhibition); conditions: 48 h

Row | Compound | mean cell size [1] | cell count [2]
1 | CC(C)(C)NC[C@H](O)c1ccc(O)c(CO)c1 [Levalbuterol·HCl] (concentration: 25 µM) | 0.929 ± 0.03 | 1.14 ± 0.14
2 | CN(C)CCc1c[nH]c2ccc(CS(=O)(=O)N3CCCC3)cc12 [Almotriptan] (concentration: 25 µM) | 0.95 ± 0.053 | 0.62 ± 0.18
3 | C#C[C@]1(O)CC[C@H]2[C@@H]3CCc4cc(OC)ccc4[C@H]3CC[C@@]21C [Mestranol] (concentration: 25 µM) | 1.01 ± 0.022 | 0.91 ± 0.12
4 | OCCN(CCO)c1nc(N2CCCCC2)c2nc(N(CCO)CCO)nc(N3CCCCC3)c2n1 [Dipyridamole] (concentration: 25 µM) | 0.9538 ± 0.0084 | 0.652 ± 0.1
5 | C[N+]1(C)[C@@H]2C[C@@H](OC(=O)C(O)(c3cccs3)c3cccs3)C[C@H]1[C@@H]1O[C@@H]12 [Tiotropium Bromide Monohydrate] (concentration: 25 µM) | 0.988 ± 0.036 | 0.68 ± 0.051
6 | Cc1cnc(C(=O)NCCc2ccc(S(=O)(=O)NC(=O)NC3CCCCC3)cc2)cn1 [Glipizide] (concentration: 25 µM) | 1.09 ± 0.049 | 0.612 ± 0.11
7 | Nc1ccc(C(=O)NCC(=O)O)cc1 [Aminohippurate·Na] (concentration: 25 µM) | 0.995 ± 0.044 | 0.792 ± 0.089
8 | CC(C)CN(C[C@@H](O)[C@H](Cc1ccccc1)NC(=O)O[C@H]1CO[C@H]2OCC[C@H]21)S(=O)(=O)c1ccc(N)cc1 [Darunavir] (concentration: 25 µM) | 1.01 ± 0.037 | 0.62 ± 0.062
9 | C/C(=C\C(=O)OCCCCCCCCC(=O)O)C[C@@H]1OC[C@H](C[C@@H]2O[C@H]2[C@@H](C)[C@H](C)O)[C@@H](O)[C@H]1O [Mupirocin] (concentration: 25 µM) | 0.928 ± 0.065 | 0.525 ± 0.18
10 | CCN(CC)CC(=O)Nc1c(C)cccc1C [Lidocaine·HCl·H2O] (concentration: 25 µM) | 1.01 ± 0.033 | 1.03 ± 0.14
11 | NC[C@@H]1O[C@H](O[C@H]2[C@@H](O)[C@H](O[C@@H]3[C@@H](O)[C@H](N)C[C@H](N)[C@H]3O[C@H]3O[C@H](CN)[C@@H](O)[C@H](O)[C@H]3N)O[C@@H]2CO)[C@H](N)[C@@H](O)[C@@H]1O [Neomycin Sulfate] (concentration: 25 µM) | 0.935 ± 0.018 | 0.944 ± 0.038
12 | O=C1CCC(N2C(=O)c3ccccc3C2=O)C(=O)N1 (stereo not drawn) [Thalidomide] (concentration: 25 µM) | 0.922 ± 0.015 | 1.01 ± 0.12
13 | OCCN1CCN(CCCN2c3ccccc3Sc3ccc(C(F)(F)F)cc32)CC1 [Fluphenazine·HCl] (concentration: 2.5 µM) | 1.13 ± 0.017 | 0.701 ± 0.079
14 | NS(=O)(=O)c1cc(C(=O)O)c(NCc2ccco2)cc1Cl [Furosemide] (concentration: 25 µM) | 0.932 ± 0.034 | 0.249 ± 0.11
15 | NC(=O)c1cnccn1 [Pyrazinamide] (concentration: 25 µM) | 1 ± 0.031 | 0.808 ± 0.066
16 | NC(=O)NO [Hydroxyurea] (concentration: 25 µM) | 0.958 ± 0.017 | 1.06 ± 0.099
17 | CCS(=O)(=O)CCn1c([N+](=O)[O-])cnc1C [Tinidazole] (concentration: 25 µM) | 0.992 ± 0.049 | 0.528 ± 0.018
18 | COC(=O)[C@H]1[C@H]2C[C@@H]3c4[nH]c5cc(OC)ccc5c4CCN3C[C@H]2C[C@@H](OC(=O)c2cc(OC)c(OC)c(OC)c2)[C@@H]1OC [Reserpine] (concentration: 25 µM) | 0.988 ± 0.025 | 0.616 ± 0.098
19 | CN1CC2c3ccccc3Oc3ccc(Cl)cc3C2C1 (stereo not drawn) [Asenapine Maleate] (concentration: 25 µM) | 0.938 ± 0.019 | 0.935 ± 0.16
20 | CCN(CC)CC#CCOC(=O)C(O)(c1ccccc1)C1CCCCC1 (stereo not drawn) [Oxybutynin Chloride] (concentration: 25 µM) | 0.904 ± 0.022 | 0.895 ± 0.049
21 | CCCCNC(=O)NS(=O)(=O)c1ccc(C)cc1 [Tolbutamide] (concentration: 25 µM) | 0.976 ± 0.032 | 0.606 ± 0.22
22 | CCN(CC)C(=O)C1(c2ccccc2)CC1CN (stereo not drawn) [Milnacipran·HCl] (concentration: 25 µM) | 0.977 ± 0.032 | 0.792 ± 0.1
23 | COc1ccc(Cl)cc1C(=O)NCCc1ccc(S(=O)(=O)NC(=O)NC2CCCCC2)cc1 [Glyburide] (concentration: 25 µM) | 1.02 ± 0.051 | 0.806 ± 0.047
24 | C[C@@H]1O[C@@H]1P(=O)(O)O [Fosfomycin Calcium] (concentration: 25 µM) | 0.916 ± 0.036 | 0.474 ± 0.19
